Molecules are shown by their SMILES. About 83,000 compounds went through this panel and 20% of them were active in at least one assay; those are over-represented in the sample as a whole.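 Plates (96-well) were seeded with cells, treated with compound at one concentration, and incubated for 48 hours before percent growth was determined.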 The source made the active and inactive calls.

For this experiment, the system named is RPMI-8226 leukemia. As to the kind of experiment: NCI-60 one-dose screen, 48 h (100 = growth as untreated, 0 = no growth, -100 = all killed). The settings on record: 10 µM unless noted. On the procedure: Growth inhibition of the RPMI-8226 human tumor cell line is measured as a screen for anti-cancer activity. Cells are grown in 96 well plates and exposed to the test compound for 48 hours. Compounds are tested at a single concentration, which is 10^-5 M for most compounds. The reported endpoint is percent growth (GI% or GIPRCNT), where numbers from 0 - 100% represent growth inhibition, and numbers from -100% - 0 represent cell death. For example, a value of 40 represents 60% growth inhibition. A value of 0 means no net growth occurred over the course of the experiment. A value of -40 indicates 40% of cells at the beginning of the experiment died by the end of the experiment. A value of -100 means all cells are dead at the end of the experiment.
NCI-60 Human Tumor Cell Lines Screen was performed using the standard one-dose NCI protocol, which is described in more detail at https://dtp.cancer.gov/discovery_development/nci-60/default.htm.
Compounds with GIPRCNT values below 10 were considered active. Activity score was based on GIPRCNT using the following formula: […]
Score is 0 for GIPRCNT values of 100 or above, 50 for GIPRCNT values of 0, and 100 for GIPRCNT values of -100.
For the compound `CNC(=O)c1cc(Oc2ccc3c(c2)sc2nc(-c4cc(C(F)(F)F)cc(C(F)(F)F)c4)cn23)ccn1`, the growth was 50.1% (inactive).

For the compound `C=C1C(=O)O[C@H]2[C@H]1CC/C(COC(=O)/C=C\C(=O)NCc1ccc(Cn3c(=O)sn(CCCCl)c3=O)cc1)=C\CC[C@@]1(C)O[C@@H]21`, the growth was 44.9% (inactive).

With `c1ccc(-c2ccc3c(c2)C2(CCNCC2)CN3)cc1`, the growth was 97.5% (inactive).

For `O=[N+]([O-])c1c(O)c(Cl)cc(Cl)c1Cl`, the growth is 97.9% (inactive).

Turning to `CC1(C)CC[C@]2(CO)CC[C@]3(C)[C@](O)([C@H](O)C[C@@H]4[C@@]5(C)CCCNC(C)(C)[C@@H]5CC[C@]43C)[C@@H]2C1`, the growth is 74.4% (inactive).

For the compound `Cc1ccc(S(=O)(=O)c2nc(-c3ccccc3)oc2SCC(N)=O)cc1`, the growth was 96.8% (inactive).

On to `Fc1ccc(/C=C/[C@@H]2C[C@@H](F)CCO2)cc1`, for which the growth was 67.6% (inactive).

For `Brc1ccc(Nc2nc(Nc3cnc4ccccc4c3)c3[nH]cnc3n2)cc1`, the growth is 64.2% (inactive).

With `N#Cc1c(-c2ccc(Br)cc2)nc2c(N=Nc3ccc(S(N)(=O)=O)cc3)c(N)nn2c1N`, the growth is -13.6% (active).

In the case of `COc1cc(/C=C/c2cn[nH]c2-c2ccc(C)cc2)cc(OC)c1OC`, the growth was 25.8% (inactive).

In the case of `N#CC1=C(N)Oc2c(sc3c(F)cccc23)C1c1ccc([N+](=O)[O-])cc1` (stereo not given), the growth is -9.41% (active).

For the compound `O=S(=O)(N=C1C(Cl)=C(Cl)C(=NS(=O)(=O)c2ccccc2)C(Cl)=C1Cl)c1ccccc1`, the growth is 79.4% (inactive).

`CC(=O)N1N=C(c2ccc(Nc3nc(Nc4ccc(F)cc4)nc(Nc4ccc(F)cc4)n3)cc2)CC1c1ccc(N(C)C)cc1` (stereo not given): the growth was 4.52% (active).

On to `C=C(C)[C@@H]1CC[C@]2(C(=O)N3CCN(C)CC3)CC[C@]3(C)[C@H](CC[C@@H]4[C@@](C)(CCC(=O)O)[C@H](C(=C)C)CC[C@]43C)[C@@H]12`, for which the growth was 58.6% (inactive).

As for `O=c1cc(-c2ccccc2)nc(SCc2nc3cc(Cl)c(Cl)cc3[nH]2)[nH]1`, the growth is 114% (inactive).

Consider `CCCn1c(=S)sc2c(NNC(C)=O)nc(C)nc21`, for which the growth was 93.1% (inactive).

Take `N#Cc1ccc(O)c(C2=NCC(c3ccc(-c4ccccc4)cc3)O2)c1` (stereo not given): the growth is 23.8% (inactive).

For the compound `O=C1Nc2ccccc2/C1=N/N1C(=O)CN(CCCl)C1=O`, the growth is 101% (inactive).

As for `O=S(O)c1cc(Cl)cc(Cl)c1OCc1ccccc1`, the growth was 93.1% (inactive).

For `CCCCCc1ccc(S(=O)(=O)Nc2ccc3nc(N)oc3c2)cc1`, the growth is 38.4% (inactive).

For the compound `COc1ccc(C(c2cc(OC)c(OC)c(OC)c2)N2CCCCC2)cc1` (stereo not given), the growth was 51.2% (inactive).

Turning to `C=CC(CC(c1ccccc1)(c1ccccc1)c1ccccc1)N(CC)CC` (stereo not given), the growth was 38.2% (inactive).

As for `O=S(=O)(Nc1ccc2ccccc2c1)c1ccc(-c2cnc(C3CC3)o2)cc1`, the growth is 12% (inactive).

Take `Nc1[nH]nc2nc(-c3ccccc3)n3c4ccccc4nc3c12`: the growth is 101% (inactive).

On to `O=C(O)c1cn(C2CC2)c2cc(N3CCN(C(=O)N4CCOCC4)CC3)c(F)cc2c1=O`, for which the growth is 108% (inactive).

As to `Nc1cc(-c2ccc(Cl)cc2)nn1-c1nnc(/C=C/c2ccco2)c(=O)[nH]1`, the growth is 43.3% (inactive).

As to `CCOC(=O)c1c(C)nc2c(c1N)C(=O)C(=O)N2Cc1ccc(OC)cc1`, the growth is 20.1% (inactive).

`CC(C)=CC(=O)N[C@H]1CC[C@]2(C)C3CC[C@]4(C)C(C(C)N(C)C)=CCC4C3CCC2[C@H]1O` (stereo not given in full): the growth is 5.55% (active).

In the case of `O=C(Nc1ccc(Oc2cccc(Cl)c2)c(Cl)c1)c1cccnn1`, the growth was 71.1% (inactive).

Consider `C=CN(C(=O)N1CCN(c2cc3c(cc2F)c(=O)c(C(=O)O)cn3C2CC2)CC1)c1nc(-c2ccccc2)cs1`, for which the growth is 93.4% (inactive).

As to `NCCCNc1nc2ccccc2c2c(=O)c3cc(Cl)ccc3sc12`, the growth was -37.9% (active).

In the case of `ClCCn1cnc2c(SCc3ccccc3)ncnc21`, the growth is 50.9% (inactive).

Take `CCN1C(=O)N(c2ccccc2)C2NC(=S)N(/N=C/C=C/c3ccccc3OC)C21` (stereo not given): the growth is 14.7% (inactive).

As to `C=CCn1cc(-c2nc3ccccc3s2)c2cc(-c3ccc4c5c(cccc35)C(=O)N(CCO)C4=O)ccc21`, the growth was 99.3% (inactive).

As to `COc1ccc(-c2cc(-c3cccnc3)nc3sc4c(N)c(C(C)=O)c(-c5ccccc5)nc4c23)cc1OC`, the growth is 53.7% (inactive).

On to `CCOc1ccc(/C=C/C(=O)c2cccc(OCCCOc3cccc(C(=O)/C=C/c4ccc(OCC)cc4)c3)c2)cc1`, for which the growth was 93.6% (inactive).

For the compound `COc1ccc(/C=C2\c3cc(OC)c(OC)c(OC)c3CC[C@@H]2O)cc1F`, the growth is 28.1% (inactive).

For `O=C(C[C@]1(O)C(=O)Nc2ccc(Br)cc21)c1ccco1`, the growth was 100% (inactive).

Turning to `Cc1nc([P+](c2ccccc2)(c2ccccc2)c2ccccc2)c(N2CCCCC2)o1`, the growth is -13.5% (active).

Turning to `COc1ccc(-c2nc3ccc(C)cc3c3c2c(=O)n(C)c(=O)n3C)cc1OC`, the growth is 101% (inactive).

The values above are taken from PubChem BioAssay (NCI).
